This note sets out measurements from the supplement of paper PMC4723716.

Molecules are shown by their SMILES. ± gives the uncertainty stated by the source. The full ranking holds about 9,900 compounds; the median of “viability index relative to DMSO control” is about 1, and the lowest 2% start at about 0.85. This is one part of a sample in which the lowest values are shown more often than they occur.

In the experiment the test system is Plasmodium falciparum NF54 stage V gametocytes. The experiment in a line: viability index relative to DMSO control (fraction); higher = less gametocyte killing. As to conditions: 2.5 µM, incubation time: 72 h. In a few lines: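 Viability index is the count of red-stained particles in a well divided by the plate mean of solvent-only wells. Particles of 20–70 µm2 were counted in one imaged field per well after one to two hours with 3 µl of 2.5 µM MitoTracker Red CMXRos and 0.13% saponin. Before staining, P. falciparum NF54 stage V gametocytes in serum-free medium (0.75% gametocytemia, 1.25% hematocrit, 10 µl, 1,536-well plates) were kept with compound at 2.5 µM for 72 hr at 37°C under low oxygen.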

Setting [1] is: library set: Broad Institute DOS.

For `CN(C)C(=O)c1cccc(-c2ccc3c(c2)[C@@H]2[C@@H](CCN2C(=O)c2cnccn2)[C@H](CO)N3)c1`, the viability index under setting [1] turned out to be 1.17 ± 0.072.

Take `COc1ccc2c3c([C@@H](CO)NC[C@]33CN(CC4CCOCC4)C3)n(C)c2c1`: the viability index under setting [1] is 1.07 ± 0.029.

Take `C[C@H](CO)N1C[C@H](C)[C@@H](CN(C)Cc2ccc(Oc3ccccc3)cc2)Oc2c(NC(=O)CCC(F)(F)F)cccc2C1=O`: the viability index under setting [1] is 0.888 ± 0.11.

For the compound `C[C@@H]1CN([C@@H](C)CO)C(=O)c2cc(NC(=O)Cn3cnnn3)ccc2O[C@H]1CN(C)Cc1ccc(C(=O)Nc2ccccc2N)cc1`, the viability index under setting [1] came out at 1.002 ± 0.0028.

`CO[C@@H]1CC[C@H]2CCN(C)C(=O)[C@H](C)CN(C)C(=O)c3cc(C#N)ccc3OC[C@@H]1O2`: the viability index under setting [1] turned out to be 0.973 ± 0.056.

In the case of `C[C@@H]1CN([C@@H](C)CO)C(=O)c2cc(NC(=O)C3CCCCC3)ccc2O[C@@H](C)CCCCO[C@@H]1CN(C)C(=O)CCC(F)(F)F`, the viability index under setting [1] was determined as 1.05 ± 0.025.

As to `CO[C@@H]1CN(C)C(=O)c2ccc(NC(=O)C3CC3)cc2OC[C@@H](C)N(C(C)=O)C[C@@H]1C`, the viability index under setting [1] stood at 1.02 ± 0.042.

Under setting [1], `CCS(=O)(=O)Nc1ccc2c(c1)C(=O)N(C)C[C@H](OC)[C@H](C)CN(CC1CCCCC1)[C@H](C)CO2` had a viability index of 0.995 ± 0.1.

In turn, `Cc1ccc(S(=O)(=O)Nc2ccc3c(c2)CC(=O)N([C@H](C)CO)C[C@@H](C)[C@@H](CN(C)S(=O)(=O)c2ccccc2)O3)cc1` showed a viability index under setting [1] of 0.949 ± 0.021.

Compound `O=S(=O)(c1ccccc1)N1CCCCN2[C@H](CO)[C@@H](c3ccc(C#CC4CCCC4)cc3)[C@@H]2C1` had a viability index under setting [1] of 1.01 ± 0.026.

In turn, `C[C@@H]1CN([C@@H](C)CO)C(=O)c2cc(/C=C/c3ccccc3)cnc2O[C@@H]1CN(C)S(=O)(=O)c1ccccc1F` showed a viability index under setting [1] of 1.02 ± 0.059.

In the case of `COc1ccc2c3c([C@@H](CO)N(C)C[C@]33CCN(CC3)C(=O)CN3CCOCC3)n(C)c2c1`, the viability index under setting [1] came to 0.9699 ± 0.0061.

As for `C[C@H]1CN([C@@H](C)CO)C(=O)c2ccccc2-c2ccccc2CO[C@H]1CN(C)Cc1cccc(C(=O)O)c1`, the viability index under setting [1] was determined as 0.958 ± 0.034.

`CCCNC(=O)N1[C@H](CO)[C@H](c2ccc(C#Cc3cccc(F)c3)cc2)[C@@H]1C#N` registered a viability index under setting [1] of 1.09 ± 0.027.

Under setting [1], `COc1ccc2c3c([C@H](CO)N(C[C@]33CN(Cc4ccccc4F)C3)C(=O)Nc3ccc(F)cc3)n(C)c2c1` had a viability index of 1 ± 0.091.

Take `Cc1ccccc1S(=O)(=O)Nc1ccc2c(c1)C(=O)N(C)[C@@H]1CC[C@H](CC(=O)O)O[C@@H]1CO2`: the viability index under setting [1] worked out at 1.01 ± 0.033.

As for `O=C(CN1CCOCC1)N1CC(=O)N2[C@H](C1)[C@H](c1ccc(C3=CCCCC3)cc1)[C@@H]2CO`, the viability index under setting [1] amounted to 1.02 ± 0.035.

Under setting [1], `Cc1noc(C)c1S(=O)(=O)N(C)C[C@@H]1OCCCC[C@@H](C)Oc2ccc(N(C)C)cc2C(=O)N([C@@H](C)CO)C[C@H]1C` showed a viability index of 0.635 ± 0.13.

In turn, `N#Cc1cccc(-c2ccc([C@H]3[C@@H]4CN(C(=O)c5ccc6c(c5)OCO6)C[C@H]3N4)cc2)c1` returned a viability index under setting [1] of 1.09 ± 0.072.

Consider `COc1ccccc1NC(=O)N1C[C@@H]2N[C@H](C1)[C@H]2c1ccc(/C=C/c2ccccc2)cc1`, for which the viability index under setting [1] worked out at 0.976 ± 0.048.

For `COc1ccc(S(=O)(=O)N(C)C[C@H]2Oc3c(NC(=O)c4nc5ccccc5s4)cccc3C(=O)N([C@H](C)CO)C[C@H]2C)cc1`, the viability index under setting [1] was determined as 1.03 ± 0.022.

`COc1ccc(NC(=O)N2CC[C@@]3(CC2)CN([C@H](CO)c2c3c3ccc(OC)cc3n2C)C(=O)C2CCC2)cc1` gave a viability index under setting [1] of 0.785 ± 0.057.

For `COc1ccc2c3c([C@H](CO)N(Cc4ccccc4Cl)C[C@]33CN(C3)C(=O)CN(C)C)n(C)c2c1`, under setting [1], the viability index came to 0.782 ± 0.042.

On to `CO[C@H](CN(C)S(=O)(=O)c1ccc(C)cc1)[C@H](C)CN(C(=O)Nc1ccccc1F)[C@@H](C)CO`, for which the viability index under setting [1] was determined as 0.986 ± 0.025.

`CCN(C[C@@H]1N[C@@H](CO)[C@H]1c1ccc(-c2ccc(F)cc2)cc1)C(=O)CN(C)C` returned a viability index under setting [1] of 0.711 ± 0.021.

`CN1[C@@H]2CN(C(=O)C3CCCCC3)c3ccccc3[C@@H]2[C@@H]1CO` came in with a viability index under setting [1] of 1.06 ± 0.063.

As for `CN(C)C(=O)c1cccc(-c2ccc3c(c2)[C@H]2[C@H](CCN2Cc2nccs2)[C@@H](CO)N3)c1`, under setting [1], the viability index amounted to 1.18 ± 0.023.

`CCC(=O)Nc1ccc2c(c1)C(=O)N(C)C[C@@H](OC)[C@H](C)CN(C(=O)Cc1cccnc1)[C@@H](C)CO2`: the viability index under setting [1] is 1.13 ± 0.043.

Take `O=C(Cc1cccnc1)N1CC(=O)N2[C@H](CO)[C@@H](c3ccc(C#CC4CCCCC4)cc3)[C@H]2C1`: the viability index under setting [1] came to 1.04 ± 0.06.

For the compound `COc1ccc2c3c([nH]c2c1)[C@@H](CO)N(C[C@]31CCN(CC1)C(=O)Nc1ccc(F)cc1F)C(C)=O`, under setting [1], the viability index amounted to 1.07 ± 0.056.

Consider `O=C(C[C@H]1CC[C@H]2[C@@H](COC[C@@H](O)CN2Cc2nccs2)O1)NCc1ccccc1Cl`, for which, under setting [1], the viability index stood at 1.1 ± 0.03.

`C/C=C/c1ccc([C@H]2[C@@H](CO)N(C(=O)NC3CCCCC3)[C@H]2C#N)cc1`: the viability index under setting [1] stood at 1.11 ± 0.16.

For the compound `COc1ccc(NC(=O)N2CC[C@@]3(CC2)CN([C@@H](CO)c2c3c3ccc(OC)cc3n2C)C(=O)C2CCC2)cc1`, under setting [1], the viability index came to 0.897 ± 0.041.

`CN(C)C(=O)c1ccc(-c2ccc([C@@H]3[C@@H]4CN(Cc5ccc6c(c5)OCO6)C[C@H]3N4)cc2)cc1` had a viability index under setting [1] of 1.05 ± 0.098.

The compound `C[C@H]1CN([C@@H](C)CO)S(=O)(=O)c2ccc(C#Cc3cccc(F)c3)cc2O[C@H]1CN(C)S(=O)(=O)c1cn(C)cn1` had a viability index under setting [1] of 1.04 ± 0.054.

Under setting [1], `COC(=O)C[C@@H]1CC[C@@H]2[C@@H](COc3ccc(NC(=O)c4ccc(C(F)(F)F)cc4)cc3C(=O)N2C)O1` had a viability index of 1.13 ± 0.065.

For `CCc1nc(N2[C@@H](C#N)[C@H](c3ccccc3-c3ccccc3C)[C@@H]2CO)sc1C`, the viability index under setting [1] was 0.81 ± 0.063.

In turn, `Cc1ccc(S(=O)(=O)N(C)C[C@@H]2Oc3cc(C#CC4CCCC4)ccc3S(=O)(=O)N([C@H](C)CO)C[C@H]2C)cc1` registered a viability index under setting [1] of 0.766 ± 0.091.

`COc1ccc(S(=O)(=O)Nc2ccc3c(c2)[C@H]2C[C@H](CC(=O)N(C)C)O[C@@H](CO)[C@H]2O3)cc1`: the viability index under setting [1] was found to be 1.11 ± 0.014.

As to `CCCC(=O)N1CC[C@@]2(CC1)CN([C@@H](CO)c1[nH]c3cc(OC)ccc3c21)S(=O)(=O)c1ccc(C)cc1`, the viability index (library set: Broad Institute Blood Stage) came out at 0.655 ± 0.046.

For the compound `CC(C)C#Cc1ccc([C@H]2[C@@H](CO)N3C(=O)CN(C(=O)Cc4ccccc4)C[C@@H]23)cc1`, the viability index under setting [1] was 1.07 ± 0.021.

For the compound `O=C(C1CCOCC1)N1[C@@H](CO)[C@@H](c2ccccc2)C12CN(Cc1cccc(Cl)c1)C2`, the viability index under setting [1] amounted to 1.103 ± 0.0018.

Under setting [1], `CC(C)CC#Cc1ccc([C@@H]2[C@H]3CN(C(=O)Nc4ccccc4)CCCCN3[C@H]2CO)cc1` yielded a viability index of 0.542 ± 0.086.

With `O=C(Nc1ccccc1F)N1CCCCN2[C@H](CO)[C@H](c3ccc(/C=C/c4ccccc4)cc3)[C@@H]2C1`, the viability index under setting [1] amounted to 1.01 ± 0.021.

`COc1ccccc1CN1[C@@H]2CNC[C@H]1[C@@H]2c1ccc(-c2cccnc2)cc1` registered a viability index under setting [1] of 1.09 ± 0.1.

Under setting [1], `O=C(C[C@H]1CC[C@@H]2[C@H](COC[C@H](O)CN2Cc2ccc3c(c2)OCO3)O1)N1CCCCC1` displayed a viability index of 1.01 ± 0.072.
